Assay [1] in a line: NCI Yeast Anticancer Drug Screen. Data for the rad50 strain (AID 155).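 Further: 0% = growth of vehicle-only cultures of the same strain.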 The conditions noted are these: S. cerevisiae rad50 strain growth inhibition, active compounds read high. In short, it runs like this: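 DNA repair mutant yeast, compound exposure, growth read-out; inhibition is taken relative to vehicle.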
The nature of assay [2]: NCI Yeast Anticancer Drug Screen. Data for the mec2-1 strain (AID 157). The following applies: S. cerevisiae mec2-1 strain, active compounds read high. In short, it runs like this:
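Cells of the genetically defined mec2-1 yeast strain are incubated with test compound. Inhibition of growth is calculated against vehicle-treated controls.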

Assay [3] in a line: NCI Yeast Anticancer Drug Screen. Data for the sgs1 mgt1 strain (AID 161).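 Further: 0% = growth of cultures given vehicle only.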 The conditions noted are these: S. cerevisiae sgs1 mgt1 strain, active compounds read high. In short, it runs like this:
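Mutant yeast exposed to compound; growth scored against vehicle-only wells.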

Assay [4] can be described thus: NCI Yeast Anticancer Drug Screen. Data for the cln2 rad14 strain (AID 165).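 Further: 0% = growth equal to vehicle treated cultures.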 The following applies: S. cerevisiae cln2 rad14 strain, active compounds read high. In short, it runs like this:
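The screen exposed genetically defined yeast (cln2 rad14) to test compounds and scored growth inhibition relative to vehicle-treated controls.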

A short description of assay [5]: NCI Yeast Anticancer Drug Screen. Data for the bub3 strain (AID 167). The conditions noted are these: S. cerevisiae bub3 mutant strain, active compounds read high. An outline of the steps: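 In this screen, a yeast mutant lacking normal mitotic checkpoint function is challenged with compound. Relative growth versus vehicle gives the inhibition value.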
Assay [6] can be described thus: NCI Yeast Anticancer Drug Screen. Data for the mlh1 rad18 strain (AID 175). The following applies: S. cerevisiae mlh1 rad18 strain growth inhibition, active compounds read high. In short, it runs like this: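 Compound-treated yeast growth, normalised to vehicle controls. Strain bears defined DNA repair mutations.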
[7] abbreviates: at 5.0 µM (retest, dose inferred, filed as 0.5).
Setting [8] is: at 50.0 µM (retest, dose inferred, filed as 5.0).

Experimental findings from PubChem BioAssay (NCI) are described below.

About 79,000 compounds went through this panel and 15% of them were active in at least one assay; those are over-represented in the sample as a whole. A number with no mark means an inactive call. Active and inactive are the calls of the source. No stated cut-off is given here; in the data, active means growth inhibition above about 70%; inactive means the rest.

Consider `O=C(CCN1CCOCC1)c1ccc(Oc2ccc(F)cc2)cc1`, for which the growth inhibition in assay [1] (setting [7]) is 65%; in assay [1] (setting [8]), 87% (active); in assay [1] (at 50.0 µM), 67.2%; in assay [2] (setting [7]), 64%; in assay [2] (setting [8]), 95% (active); in assay [2] (at 50.0 µM) it was 77% (active). Further, the growth inhibition in assay [3] (setting [7]) was 80% (active); in assay [3] (setting [8]), 95% (active); in assay [3] (at 50.0 µM), 85.2% (active); in assay [4] (setting [7]), 64%; in assay [4] (setting [8]) it was 66%; in assay [4] (at 50.0 µM), 78.1% (active). For the same molecule, the growth inhibition in assay [5] (setting [7]) was 88% (active); in assay [5] (setting [8]) it was 98% (active); in assay [5] (at 50.0 µM) it was 85.4% (active); in assay [6] (setting [7]), 74% (active); in assay [6] (setting [8]), 90% (active); in assay [6] (at 50.0 µM), 88% (active).

For `O=[N+]([O-])c1ccc(Cl)cc1C(Nc1nncs1)Nc1nncs1`, the growth inhibition in assay [1] (setting [7]) was 8%; in assay [1] (setting [8]), 81% (active); in assay [1] (at 50.0 µM), 74.7% (active); in assay [2] (setting [7]), 7%; in assay [2] (setting [8]), 76% (active); in assay [2] (at 50.0 µM) it was 40.6%. For the same molecule, the growth inhibition in assay [3] (setting [7]) is 17%; in assay [3] (setting [8]), 84% (active); in assay [3] (at 50.0 µM), 86% (active); in assay [4] (setting [7]) it was 2%; in assay [4] (setting [8]), 55%; in assay [4] (at 50.0 µM) it was 41.2%. The growth inhibition in assay [5] (setting [7]) is -1%; in assay [5] (setting [8]), 58%; in assay [5] (at 50.0 µM), 57.4%; in assay [6] (setting [7]) it was 0%; in assay [6] (setting [8]), 88% (active); in assay [6] (at 50.0 µM), 80% (active).

Regarding `COc1cc(-c2ccc(-[n+]3nc(Cc4ccc5c(c4)OCO5)nn3-c3ccccc3)c(OC)c2)ccc1-[n+]1nc(Cc2ccc3c(c2)OCO3)nn1-c1ccccc1`, the growth inhibition was 4% in assay [1] (setting [7]); 41% in assay [1] (setting [8]); 68.8% in assay [1] (at 50.0 µM); 1% in assay [2] (setting [7]); 46% in assay [2] (setting [8]); 91.9% (active) in assay [2] (at 50.0 µM). For the same molecule, the growth inhibition was 1% in assay [3] (setting [7]); 49% in assay [3] (setting [8]); 92.6% (active) in assay [3] (at 50.0 µM); 2% in assay [4] (setting [7]); 22% in assay [4] (setting [8]); 37.1% in assay [4] (at 50.0 µM). In addition, the growth inhibition in assay [5] (setting [7]) was -1%; in assay [5] (setting [8]), 60%; in assay [5] (at 50.0 µM), 83.4% (active); in assay [6] (setting [7]), 2%; in assay [6] (setting [8]), 79% (active); in assay [6] (at 50.0 µM) it was 91.4% (active).

Turning to `NC(=O)SCC(=O)Nc1ccccc1`, the growth inhibition in assay [1] (setting [7]) is 5%; in assay [1] (setting [8]), 82% (active); in assay [1] (at 50.0 µM), 86.5% (active); in assay [2] (setting [7]), -1%; in assay [2] (setting [8]), 83% (active); in assay [2] (at 50.0 µM), 67.9%. The growth inhibition in assay [3] (setting [7]) was 1%; in assay [3] (setting [8]), 82% (active); in assay [3] (at 50.0 µM) it was 87.8% (active); in assay [4] (setting [7]) it was 5%; in assay [4] (setting [8]), 81% (active); in assay [4] (at 50.0 µM) it was 80% (active). Further, the growth inhibition in assay [5] (setting [7]) was 3%; in assay [5] (setting [8]) it was 83% (active); in assay [5] (at 50.0 µM), 83.6% (active); in assay [6] (setting [7]), 3%; in assay [6] (setting [8]) it was 87% (active); in assay [6] (at 50.0 µM), 87.2% (active).

`CCC[CH2][Sn]([CH2]CCC)([O]C(=O)c1cc(OC)c(OC)c(OC)c1)[O]C(=O)c1cc(OC)c(OC)c(OC)c1`: the growth inhibition in assay [1] (setting [7]) is 96% (active); in assay [1] (setting [8]) it was 96% (active); in assay [1] (at 50.0 µM), 71.9% (active); in assay [2] (setting [7]), 96% (active); in assay [2] (setting [8]), 96% (active); in assay [2] (at 50.0 µM), 84.7% (active). For the same molecule, the growth inhibition in assay [3] (setting [7]) was 94% (active); in assay [3] (setting [8]), 94% (active); in assay [3] (at 50.0 µM), 74.8% (active); in assay [4] (setting [7]), 95% (active); in assay [4] (setting [8]), 95% (active); in assay [4] (at 50.0 µM) it was 80% (active). Besides, the growth inhibition in assay [5] (setting [7]) is 97% (active); in assay [5] (setting [8]) it was 97% (active); in assay [5] (at 50.0 µM) it was 74.8% (active); in assay [6] (setting [7]), 96% (active); in assay [6] (setting [8]) it was 96% (active); in assay [6] (at 50.0 µM), 78.5% (active).

On to `Nc1ccccc1[S][Sn]([c]1ccccc1)([c]1ccccc1)[c]1ccccc1`, for which the growth inhibition was 99% (active) in assay [1] (setting [7]); 98% (active) in assay [1] (setting [8]); 98.5% (active) in assay [1] (at 50.0 µM); 99% (active) in assay [2] (setting [7]); 98% (active) in assay [2] (setting [8]); 98.5% (active) in assay [2] (at 50.0 µM). The growth inhibition in assay [3] (setting [7]) was 99% (active); in assay [3] (setting [8]) it was 99% (active); in assay [3] (at 50.0 µM) it was 98.5% (active); in assay [4] (setting [7]), 98% (active); in assay [4] (setting [8]), 98% (active); in assay [4] (at 50.0 µM), 98% (active). The growth inhibition in assay [5] (setting [7]) was 97% (active); in assay [5] (setting [8]), 99% (active); in assay [5] (at 50.0 µM), 98.3% (active); in assay [6] (setting [7]), 99% (active); in assay [6] (setting [8]) it was 99% (active); in assay [6] (at 50.0 µM), 98.3% (active).

For the molecule `Cc1nn(CCO)c(=O)c(C#N)c1C`, the growth inhibition was 1% in assay [1] (setting [7]); 17% in assay [1] (setting [8]); 66.2% in assay [1] (at 50.0 µM); 5% in assay [2] (setting [7]); 16% in assay [2] (setting [8]); 49% in assay [2] (at 50.0 µM). Further, the growth inhibition in assay [3] (setting [7]) is 2%; in assay [3] (setting [8]), 14%; in assay [3] (at 50.0 µM) it was 61.7%; in assay [4] (setting [7]) it was -1%; in assay [4] (setting [8]) it was -5%; in assay [4] (at 50.0 µM) it was 11.7%. In addition, the growth inhibition in assay [5] (setting [7]) was 19%; in assay [5] (setting [8]), 77% (active); in assay [5] (at 50.0 µM), 34.1%; in assay [6] (setting [7]), 5%; in assay [6] (setting [8]), 30%; in assay [6] (at 50.0 µM), 50.5%.

For the molecule `Cc1ccc(S(=O)(=O)NCCCOS(=O)(=O)c2ccc(C)cc2)cc1`, the growth inhibition in assay [1] (setting [7]) is 20%; in assay [1] (setting [8]), 46%; in assay [1] (at 50.0 µM), 22.8%; in assay [2] (setting [7]), 16%; in assay [2] (setting [8]), 33%; in assay [2] (at 50.0 µM) it was 0.15%. The growth inhibition in assay [3] (setting [7]) is 34%; in assay [3] (setting [8]), 65%; in assay [3] (at 50.0 µM), 28.9%; in assay [4] (setting [7]) it was 34%; in assay [4] (setting [8]), 63%; in assay [4] (at 50.0 µM), 29.9%. Further, the growth inhibition in assay [5] (setting [7]) was 37%; in assay [5] (setting [8]) it was 66%; in assay [5] (at 50.0 µM), 29.4%; in assay [6] (setting [7]), 15%; in assay [6] (setting [8]), 53%; in assay [6] (at 50.0 µM), 45.9%.

`CC(NNC(=S)N1CCCC1)c1cccnn1` (stereo not given): the growth inhibition in assay [1] (setting [7]) is 98% (active); in assay [1] (setting [8]) it was 99% (active); in assay [1] (at 50.0 µM) it was 89% (active); in assay [2] (setting [7]) it was 91% (active); in assay [2] (setting [8]), 99% (active); in assay [2] (at 50.0 µM) it was 92.3% (active). For the same molecule, the growth inhibition in assay [3] (setting [7]) was 97% (active); in assay [3] (setting [8]), 99% (active); in assay [3] (at 50.0 µM) it was 88.6% (active); in assay [4] (setting [7]), 96% (active); in assay [4] (setting [8]), 99% (active); in assay [4] (at 50.0 µM), 90.5% (active). Besides, the growth inhibition in assay [5] (setting [7]) was 98% (active); in assay [5] (setting [8]) it was 99% (active); in assay [5] (at 50.0 µM), 91.2% (active); in assay [6] (setting [7]), 97% (active); in assay [6] (setting [8]) it was 99% (active); in assay [6] (at 50.0 µM), 85.3% (active).

Consider `CC(=O)Nc1ccc(-c2nnc(SCC(=O)Nc3cccc(Cl)c3)o2)cc1`, for which the growth inhibition in assay [1] (setting [7]) is 14%; in assay [1] (setting [8]), 45%; in assay [1] (at 50.0 µM), 22.2%; in assay [2] (setting [7]) it was 1%; in assay [2] (setting [8]) it was 39%; in assay [2] (at 50.0 µM), 15.6%. In addition, the growth inhibition in assay [3] (setting [7]) is 10%; in assay [3] (setting [8]), 33%; in assay [3] (at 50.0 µM), 55.6%; in assay [4] (setting [7]), 15%; in assay [4] (setting [8]), 49%; in assay [4] (at 50.0 µM), -33.8%. Moreover, the growth inhibition was 8% in assay [5] (setting [7]); 56% in assay [5] (setting [8]); 73.7% (active) in assay [5] (at 50.0 µM); 2% in assay [6] (setting [7]); 71% (active) in assay [6] (setting [8]); 28.7% in assay [6] (at 50.0 µM).
